Compound activity (PubChem)
Rows were chosen to be rich in hits. Some 3% of all compounds tested hit in one or more screens of this group.
KKLEB cytotox: cytotoxicity in KKLEB CF airway cells, primary screen, cytotoxicity control for CF NF-kB inhibitor project, cell-based, uHTS, fluorescence assay plates. 360,000 tested, 0.36% active. AID 602141, 2011. KKLEB CF airway cells viability, ATPlite luminescence, overnight; stronger effect = lower value; cells stimulated with P. aeruginosa culture filtrate. activity change (cytotoxicity), % at 5 µM;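 active = corrected activity change at or below -50% at 5 µM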
TRPM1 prom inh: inhibitors of MITF-dependent TRPM1 promoter reporter, primary screen, cell-based, SK-MEL-5, single point, luciferase. SK-MEL-5 TRPM1 promoter luciferase, 24 h. inhibition, % at 12.5 µM. 330,000 tested, 0.83% active. AID 488899, 2010;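 active = mean inhibition across replicates of 60% or more, whatever share of single replicates reaches that level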
CF NFkB inh: inhibitors of PAF-induced NF-kB signaling, primary screen, cell-based, GFP fluorescence, uHTS; KKLEB NF-kB-GFP reporter, GFP fluorescence overnight; inhibition, % at 5 µM; 360,000 tested, 0.86% active; AID 588850, 2011;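 active = at least 50% inhibition at 5 µM, scaled per plate between neutral and stimulator controls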;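 also: PAF is a Pseudomonas aeruginosa culture filtrate used as stimulus; plate controls were PAF-stimulated DMSO wells for no effect and unstimulated DMSO wells for full effect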
Peg3 promoter: Peg3 promoter-driven luciferase inhibitors, primary screen, cell-based, HeLa, luciferase luminescence | HeLa PEG-Prom luciferase reporter, overnight | inhibition, % at 20 µM | 360,000 tested, 1.7% active | AID 588405, 2011;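 active = inhibition of at least 50% at 20 µM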
HIF-2a block: HIF-2a reporter inhibitors, primary screen, luminescence, 786-0 RCC cells; 786-0 RCC cells HIF-2a reporter, luciferase luminescence, overnight; inhibition, % at 18.8 µM; 360,000 tested, 0.72% active;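 active = inhibition of the luminescence signal of 40% or more relative to plate controls, in a single-dose primary screen at 18.75 µM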
ABHD5 PLIN5 PPI: ABHD5-PLIN5 interaction inhibitors, primary screen, cell lysate, split luciferase complementation, luminescence; Perilipin-5 (Homo sapiens) + 1-acylglycerol-3-phosphate O-acyltransferase ABHD5 (Homo …; Split G. princeps luciferase complementation, 4 h; inhibition, % at 4 µM; 360,000 tested, 0.78% active; AID 602281, 2012;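 active = inhibition above the mean inhibition across every tested compound plus 3 SD, cut at about 22% in these data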;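 also: 0% = DMSO only wells and the 100% control is not disclosed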
Target sequence (Q00G26 whole entry, looked up): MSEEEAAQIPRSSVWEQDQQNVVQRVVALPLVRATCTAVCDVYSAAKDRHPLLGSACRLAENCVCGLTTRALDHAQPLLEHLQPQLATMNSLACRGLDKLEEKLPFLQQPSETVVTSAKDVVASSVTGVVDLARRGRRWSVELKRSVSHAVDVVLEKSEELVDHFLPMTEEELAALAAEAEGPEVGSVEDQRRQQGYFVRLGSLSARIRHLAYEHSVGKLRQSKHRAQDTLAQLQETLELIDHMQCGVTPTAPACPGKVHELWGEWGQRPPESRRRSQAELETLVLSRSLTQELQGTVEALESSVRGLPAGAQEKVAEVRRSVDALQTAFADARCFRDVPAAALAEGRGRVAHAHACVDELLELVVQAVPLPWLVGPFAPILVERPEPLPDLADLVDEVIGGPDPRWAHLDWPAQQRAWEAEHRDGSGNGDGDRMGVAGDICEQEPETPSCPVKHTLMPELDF
Target sequence (Q8WTS1 whole entry, looked up): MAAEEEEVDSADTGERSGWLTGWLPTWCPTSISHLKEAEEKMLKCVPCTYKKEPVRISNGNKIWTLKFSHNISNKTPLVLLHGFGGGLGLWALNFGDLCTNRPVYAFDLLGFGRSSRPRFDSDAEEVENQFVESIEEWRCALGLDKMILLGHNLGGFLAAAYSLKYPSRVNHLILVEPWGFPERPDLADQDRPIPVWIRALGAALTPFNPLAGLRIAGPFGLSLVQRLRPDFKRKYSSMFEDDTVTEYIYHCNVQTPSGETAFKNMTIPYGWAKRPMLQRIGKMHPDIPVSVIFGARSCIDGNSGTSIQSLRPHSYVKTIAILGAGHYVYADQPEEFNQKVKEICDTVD
Numbers without * were called inactive; nt = no result given.

SMILES | KKLEB cytotox | TRPM1 prom inh | CF NFkB inh | Peg3 promoter | HIF-2a block | ABHD5 PLIN5 PPI
CCOC(=O)C1CCN(C(=O)CCC(=O)NNc2nc3ccccc3c3nc(C)nn23)CC1 | 1 | -3 | -9 | -4 | 4 | -1
CCOC(=O)c1c(NC(=O)/C=C\C(=O)O)sc(C)c1-c1ccccc1 | -8 | 5 | 8 | 11 | 20 | 0
CCOCCCNC(=O)CN1C(=O)c2ccccc2Sc2ncccc21 | 2 | 15 | 8 | 3 | 8 | -9
O=C(Nc1cccc2ncccc12)c1ccc(OCc2ccccc2)cc1 | -3 | 22 | 0 | -5 | 5 | 0
O=C(CN1CCN(S(=O)(=O)c2ccc(Br)cc2)CC1)N/N=C/c1ccc(Cl)c([N+](=O)[O-])c1 | 4 | 12 | 4 | 93* | 23 | 5
CC(C)(C)OC1NS(=O)(=O)OCC1NCOC(Cl)(Cl)Cl (stereo unspecified) | 21 | 6 | -14 | 9 | 0 | 3
Cc1c(C(=O)OCCOC(C)C)[nH]c2c1C(=O)CC(c1ccco1)C2 (stereo unspecified) | -9 | nt | 46 | -16 | 6 | 30*
COC(=O)CSC1=C(C#N)C(=O)NC(c2ccccc2)S1 (stereo unspecified) | 5 | 74* | -34 | 84* | 18 | -1
CC(C)C[C@@H](C(=O)NC1CCN(Cc2ccccc2)CC1)N1C(=O)N2CCc3c([nH]c4ccccc34)[C@@]2(C)C1=O | -10 | 49 | -14 | 46 | 16 | 4
O=C(CCN1C(=O)NC2(CCCC2)C1=O)Nc1ccc(-c2nc3ccccc3s2)cc1 | -20 | -44 | -5 | 101* | -113 | -1
COc1ccc(C2c3c(ncn(CCCO)c3=N)Oc3ccc4ccccc4c32)cc1 (stereo unspecified) | -11 | 26 | 8 | 82* | 18 | 0
CSc1ncc(Cl)c(C(=O)Nc2nnc(SC)s2)n1 | 10 | 5 | -5 | -1 | -3 | 1
CCC(=O)N1CCC1(C)C(=O)NCc1ccccc1SC (stereo unspecified) | 8 | nt | -20 | -2 | 1 | 3
Cc1ccsc1-c1nc(C(N)=O)c2[nH]c(=O)n(-c3ccc(Cl)cc3)c2n1 | -45 | 4 | 44 | 76* | 10 | 1
COc1ccc(C(=O)NCCc2c[nH]c3ccccc23)cc1[N+](=O)[O-] | -2 | 5 | -15 | 9 | -23 | 6
O=C1C=C(N2CCCCC2)c2ccccc2C1=O | -77* | nt | 100* | 100* | 46* | -9
O=C(N/N=C/c1ccc([N+](=O)[O-])cc1)c1cc2ccccc2o1 | -8 | 9 | -18 | -1 | 10 | 10
Cc1cccc(NC(=O)C2CCN(S(=O)(=O)c3c(C)noc3/C=C/c3ccco3)CC2)n1 | 13 | 6 | 2 | 23 | 17 | 23*
CCC1C(c2ccccc2)=CCC(C(=O)O)C1C (stereo unspecified) | -12 | 5 | 18 | -26 | 6 | -2
CCn1cc(C(=O)NCc2ccco2)c(=O)c2cc(S(=O)(=O)N3CCC(C)CC3)ccc21 | -5 | 13 | -16 | 18 | 29 | 3
Cc1c(CCCl)c(Cl)n2c(nc3ccccc32)c1C#N | -85* | 97* | 78* | 101* | 84* | 11
COc1ccc(NC(=O)CCC(=O)N/N=C/c2ccc([N+](=O)[O-])s2)cc1 | -6 | 72* | 6 | 19 | 0 | 0
O=C(N/N=C/C=C/c1ccco1)c1ccncc1 | 1 | 6 | -11 | -3 | 20 | 21
Cc1ccc(N2C(=O)c3cccc4c([N+](=O)[O-])ccc(c34)C2=O)c2cccnc12 | -2 | 74* | 20 | 63* | 20 | 1
O=C1[C@@H]2Cc3c([nH]c4ccccc34)C(c3cccc(Br)c3)N2C(=O)CN1C1CCN(Cc2ccccc2)CC1 (stereo partly specified) | -12 | 17 | 17 | 96* | -28 | 8
SMILES | KKLEB cytotox | TRPM1 prom inh | CF NFkB inh | Peg3 promoter | HIF-2a block | ABHD5 PLIN5 PPI
O=C(NC1CC1)c1ccc(-c2nc3ccccc3s2)s1 | -66* | 56 | -13 | 62* | 47* | -8
CCCNC1=C(N(C(C)=O)c2cccc(F)c2)C(=O)c2ccccc2C1=O | -56* | 98* | 81* | 85* | 73* | 2
O=C(Nc1ccn(CCCNCC(c2ccccc2)c2ccccc2)c(=O)n1)OCc1ccccc1 | -11 | nt | 19 | 25 | -19 | 0
CC(NC(=O)C12CC3CC(CC(C3)C1)C2)C(=O)NN=Cc1ccc([N+](=O)[O-])o1 (stereo unspecified) | -6 | 62* | 14 | 18 | -19 | -6
C#CCOCCOCCOCCNc1nc(N2CCN(C(=O)CCCCCCCCCCNC(=O)Cn3cc(CCCCCN)nn3)CC2)nc(N2CCN(C(=O)CCCCCCCCCCNC(=O)[C@@H]([C@H](C)O)n3cc(C)nn3)CC2)n1 | -3 | 35 | -2 | 35 | -6 | 34*
CSCC[C@H](NC(=O)c1cccc(S(=O)(=O)N2CCCCC2)c1)c1nc2ccccc2[nH]1 | -9 | 10 | 16 | 3 | -4 | 9
Cc1ccc(CNC(=O)c2nccnc2C(=O)O)cc1 | 2 | 1 | -14 | 7 | -1 | -12
CC(C)(C)N1[C@@H](CC(=O)O)c2cc(C(F)(F)F)ccc2S1(=O)=O | -2 | 10 | -6 | 2 | -10 | -9
COC(=O)[C@H]1C[C@@]2(O)CN(S(=O)(=O)c3ccc(C)cc3)C[C@@]2(OC(=O)NC2CC2)C[C@H]1C(=O)OC | -12 | nt | 2 | -2 | 4 | -8
CCOC(=O)c1[nH]c2ccc(OC)cc2c1NC(=O)CN1CCc2ccccc2C1 | -16 | 14 | 20 | 55* | 7 | 1
O=C(CCCN1C(=O)/C(=C/c2ccccc2)SC1=S)Nc1ccc(C(=O)O)c(O)c1 | 9 | -8 | -12 | -3 | -5 | 8
O=c1c2c3c(sc2n(CCN2CCCCC2)c(=O)n1Cc1ccco1)CCCCC3 | -6 | -7 | 7 | 17 | -15 | 7
